{"source": "the supplement of paper PMC10382584", "about": "“Macrocyclization of linear molecules by deep learning to facilitate macrocyclic drug candidates discovery” (Nature Communications, 2023)", "data": [{"compound": "Cc1cnc(Nc2ccc(OCCN3CCCC3)cc2)nc1Nc1cccc(S(=O)(=O)NC(C)(C)C)c1 [Fedratinib]", "experiment": "percent of DMSO control binding (KINOMEscan); higher = weaker binding / less inhibition; extreme values may be limits of the assay", "details": "concentration: 100 nM", "units": {"percent of DMSO control binding": "%"}, "values": [{"target": "LYN (UniProt P07948)", "sequence (P07948 whole entry, looked up)": "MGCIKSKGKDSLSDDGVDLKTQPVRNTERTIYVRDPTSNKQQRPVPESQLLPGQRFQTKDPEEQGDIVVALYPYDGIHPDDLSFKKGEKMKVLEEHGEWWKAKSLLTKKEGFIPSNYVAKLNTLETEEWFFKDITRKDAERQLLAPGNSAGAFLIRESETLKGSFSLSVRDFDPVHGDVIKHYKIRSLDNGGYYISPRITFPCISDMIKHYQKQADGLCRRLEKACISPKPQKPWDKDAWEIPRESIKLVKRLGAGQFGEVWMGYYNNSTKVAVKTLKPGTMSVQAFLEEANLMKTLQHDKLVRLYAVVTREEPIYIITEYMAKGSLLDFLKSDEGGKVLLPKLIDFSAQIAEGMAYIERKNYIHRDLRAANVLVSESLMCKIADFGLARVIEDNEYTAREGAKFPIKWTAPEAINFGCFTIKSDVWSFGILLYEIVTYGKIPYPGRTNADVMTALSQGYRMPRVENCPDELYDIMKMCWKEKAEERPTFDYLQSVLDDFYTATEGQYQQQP", "percent of DMSO control binding": 100}, {"target": "CDK4-cyclinD3 (UniProt P11802)", "percent of DMSO control binding": 90}, {"target": "LKB1 (UniProt Q15831)", "percent of DMSO control binding": 40}, {"target": "PIP5K1C (UniProt O60331)", "percent of DMSO control binding": 100}, {"target": "CDK9 (UniProt P50750)", "percent of DMSO control binding": 97}, {"target": "WEE2 (UniProt P0C1S8)", "percent of DMSO control binding": 100}, {"target": "FGFR4 (UniProt P22455)", "sequence (P22455 whole entry, looked up)": "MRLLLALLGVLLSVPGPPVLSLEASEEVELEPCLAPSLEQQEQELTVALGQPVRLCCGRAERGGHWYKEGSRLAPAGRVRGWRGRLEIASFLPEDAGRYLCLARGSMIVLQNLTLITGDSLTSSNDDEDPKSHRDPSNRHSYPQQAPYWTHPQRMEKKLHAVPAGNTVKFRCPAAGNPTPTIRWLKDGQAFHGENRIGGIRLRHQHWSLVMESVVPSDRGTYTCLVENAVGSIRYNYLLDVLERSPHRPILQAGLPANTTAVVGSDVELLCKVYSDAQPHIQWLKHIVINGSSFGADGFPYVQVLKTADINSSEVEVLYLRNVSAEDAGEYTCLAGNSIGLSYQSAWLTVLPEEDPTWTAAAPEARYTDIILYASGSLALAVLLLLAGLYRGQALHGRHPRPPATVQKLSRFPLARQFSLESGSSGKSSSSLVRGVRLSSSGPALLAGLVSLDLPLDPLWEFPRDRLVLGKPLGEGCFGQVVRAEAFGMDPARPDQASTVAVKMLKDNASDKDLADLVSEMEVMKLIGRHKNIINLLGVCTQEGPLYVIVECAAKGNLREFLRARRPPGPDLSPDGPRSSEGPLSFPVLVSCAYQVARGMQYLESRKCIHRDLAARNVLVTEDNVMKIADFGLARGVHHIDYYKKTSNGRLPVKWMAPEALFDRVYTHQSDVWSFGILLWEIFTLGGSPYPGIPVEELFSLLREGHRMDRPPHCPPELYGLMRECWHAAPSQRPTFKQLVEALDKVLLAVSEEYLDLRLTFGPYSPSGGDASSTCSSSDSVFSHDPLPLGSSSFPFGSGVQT", "percent of DMSO control binding": 100}, {"target": "HIPK2 (UniProt Q9H2X6)", "percent of DMSO control binding": 79}, {"target": "BMPR2 (UniProt Q13873)", "percent of DMSO control binding": 68}, {"target": "BRK (UniProt Q13882)", "percent of DMSO control binding": 87}, {"target": "ALK(L1196M) (UniProt Q9UM73)", "percent of DMSO control binding": 67}, {"target": "MAP3K15 (UniProt Q6ZN16)", "percent of DMSO control binding": 61}, {"target": "TAOK3 (UniProt Q9H2K8)", "percent of DMSO control binding": 60}, {"target": "RSK1(Kin.Dom.2-C-terminal) (UniProt Q15418)", "percent of DMSO control binding": 93}, {"target": "JAK1(JH2domain-pseudokinase) (UniProt P23458)", "percent of DMSO control binding": 80}, {"target": "PKN1 (UniProt Q16512)", "percent of DMSO control binding": 100}, {"target": "CTK (UniProt P42679)", "sequence (P42679 whole entry)": "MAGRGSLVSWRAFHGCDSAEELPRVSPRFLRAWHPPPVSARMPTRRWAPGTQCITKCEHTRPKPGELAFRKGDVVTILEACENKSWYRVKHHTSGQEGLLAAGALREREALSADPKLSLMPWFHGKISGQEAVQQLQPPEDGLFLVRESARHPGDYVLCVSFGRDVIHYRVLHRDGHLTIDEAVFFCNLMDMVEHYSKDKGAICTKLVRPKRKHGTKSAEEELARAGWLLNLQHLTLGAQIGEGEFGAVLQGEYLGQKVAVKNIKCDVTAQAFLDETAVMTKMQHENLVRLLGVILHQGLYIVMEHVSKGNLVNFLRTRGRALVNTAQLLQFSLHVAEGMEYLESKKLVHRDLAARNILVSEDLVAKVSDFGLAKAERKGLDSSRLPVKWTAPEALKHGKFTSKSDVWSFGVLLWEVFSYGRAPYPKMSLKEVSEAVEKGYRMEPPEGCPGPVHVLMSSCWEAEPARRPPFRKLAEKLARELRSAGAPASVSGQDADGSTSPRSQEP", "percent of DMSO control binding": 74}, {"target": "DDR1 (UniProt Q08345)", "sequence (Q08345 whole entry)": "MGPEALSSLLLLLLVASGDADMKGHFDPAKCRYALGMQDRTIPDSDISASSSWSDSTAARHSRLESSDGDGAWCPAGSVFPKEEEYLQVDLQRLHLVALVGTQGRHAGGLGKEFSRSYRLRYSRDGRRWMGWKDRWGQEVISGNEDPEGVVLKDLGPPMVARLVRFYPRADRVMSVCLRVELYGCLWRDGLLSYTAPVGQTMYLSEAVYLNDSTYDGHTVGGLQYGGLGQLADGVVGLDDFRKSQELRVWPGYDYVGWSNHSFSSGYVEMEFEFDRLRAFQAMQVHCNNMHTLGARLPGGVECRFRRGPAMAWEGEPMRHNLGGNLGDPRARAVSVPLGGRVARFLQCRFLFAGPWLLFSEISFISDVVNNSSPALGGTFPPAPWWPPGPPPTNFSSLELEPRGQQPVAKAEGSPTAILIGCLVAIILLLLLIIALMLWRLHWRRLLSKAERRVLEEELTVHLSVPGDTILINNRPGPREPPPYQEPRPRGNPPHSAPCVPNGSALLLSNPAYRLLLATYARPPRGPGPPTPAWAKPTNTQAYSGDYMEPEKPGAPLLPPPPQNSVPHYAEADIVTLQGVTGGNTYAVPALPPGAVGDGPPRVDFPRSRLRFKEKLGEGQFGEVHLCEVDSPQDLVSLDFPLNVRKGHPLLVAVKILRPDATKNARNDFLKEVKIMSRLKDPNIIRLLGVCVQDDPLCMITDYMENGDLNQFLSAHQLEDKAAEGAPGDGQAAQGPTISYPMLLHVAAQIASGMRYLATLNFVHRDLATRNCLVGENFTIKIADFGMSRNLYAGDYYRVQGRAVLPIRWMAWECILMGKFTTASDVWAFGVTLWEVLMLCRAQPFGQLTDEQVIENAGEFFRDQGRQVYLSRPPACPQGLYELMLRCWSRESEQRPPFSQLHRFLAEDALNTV", "percent of DMSO control binding": 100}, {"target": "EPHA1 (UniProt P21709)", "percent of DMSO control binding": 60}, {"target": "TYK2(JH1domain-catalytic) (UniProt P29597)", "percent of DMSO control binding": 8.8}, {"target": "EGFR(G719C) (UniProt P00533)", "percent of DMSO control binding": 100}, {"target": "MLK2 (UniProt Q02779)", "percent of DMSO control binding": 78}, {"target": "EGFR(E746-A750del) (UniProt P00533)", "percent of DMSO control binding": 99}, {"target": "DCAMKL2 (UniProt Q8N568)", "percent of DMSO control binding": 97}, {"target": "EGFR(G719S) (UniProt P00533)", "percent of DMSO control binding": 99}, {"target": "INSRR (UniProt P14616)", "sequence (P14616 whole entry)": "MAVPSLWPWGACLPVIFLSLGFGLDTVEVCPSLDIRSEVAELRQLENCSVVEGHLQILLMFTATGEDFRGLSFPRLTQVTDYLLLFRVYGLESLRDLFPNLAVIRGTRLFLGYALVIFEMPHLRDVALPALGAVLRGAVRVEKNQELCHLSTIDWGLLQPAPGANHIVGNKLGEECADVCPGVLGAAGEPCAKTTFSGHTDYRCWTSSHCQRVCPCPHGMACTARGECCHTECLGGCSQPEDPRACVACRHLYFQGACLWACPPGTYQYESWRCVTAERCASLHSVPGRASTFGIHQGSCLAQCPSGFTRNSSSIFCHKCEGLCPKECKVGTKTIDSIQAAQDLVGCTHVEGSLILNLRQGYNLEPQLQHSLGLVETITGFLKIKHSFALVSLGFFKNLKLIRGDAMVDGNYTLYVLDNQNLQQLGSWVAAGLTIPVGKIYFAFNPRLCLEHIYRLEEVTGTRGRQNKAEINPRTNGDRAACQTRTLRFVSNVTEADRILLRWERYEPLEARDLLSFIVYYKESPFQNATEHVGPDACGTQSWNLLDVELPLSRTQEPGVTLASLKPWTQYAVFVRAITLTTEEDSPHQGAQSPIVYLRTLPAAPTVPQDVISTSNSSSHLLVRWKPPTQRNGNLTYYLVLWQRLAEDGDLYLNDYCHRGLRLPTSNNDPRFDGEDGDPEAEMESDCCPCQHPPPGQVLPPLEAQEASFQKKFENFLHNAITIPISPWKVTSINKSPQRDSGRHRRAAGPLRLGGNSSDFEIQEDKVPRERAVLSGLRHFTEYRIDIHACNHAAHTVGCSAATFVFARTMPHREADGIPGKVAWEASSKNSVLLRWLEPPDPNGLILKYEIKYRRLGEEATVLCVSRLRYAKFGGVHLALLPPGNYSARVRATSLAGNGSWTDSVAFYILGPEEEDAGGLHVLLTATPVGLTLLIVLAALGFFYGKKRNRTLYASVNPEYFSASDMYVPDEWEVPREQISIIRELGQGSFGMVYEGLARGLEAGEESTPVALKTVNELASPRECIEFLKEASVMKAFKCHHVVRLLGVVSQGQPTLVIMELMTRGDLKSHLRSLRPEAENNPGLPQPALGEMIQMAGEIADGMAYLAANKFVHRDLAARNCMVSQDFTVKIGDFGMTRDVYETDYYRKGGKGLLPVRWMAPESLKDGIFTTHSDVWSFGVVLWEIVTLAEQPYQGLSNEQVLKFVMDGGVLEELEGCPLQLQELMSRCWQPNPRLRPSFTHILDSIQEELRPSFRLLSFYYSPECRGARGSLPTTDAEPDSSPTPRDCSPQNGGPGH", "percent of DMSO control binding": 100}, {"target": "NEK5 (UniProt Q6P3R8)", "percent of DMSO control binding": 94}, {"target": "PIK3CG (UniProt P48736)", "percent of DMSO control binding": 100}, {"target": "WNK1 (UniProt Q9H4A3)", "percent of DMSO control binding": 100}, {"target": "OSR1 (UniProt O95747)", "percent of DMSO control binding": 91}, {"target": "FGFR3(G697C) (UniProt P22607)", "sequence (P22607 whole entry G697C, looked up)": "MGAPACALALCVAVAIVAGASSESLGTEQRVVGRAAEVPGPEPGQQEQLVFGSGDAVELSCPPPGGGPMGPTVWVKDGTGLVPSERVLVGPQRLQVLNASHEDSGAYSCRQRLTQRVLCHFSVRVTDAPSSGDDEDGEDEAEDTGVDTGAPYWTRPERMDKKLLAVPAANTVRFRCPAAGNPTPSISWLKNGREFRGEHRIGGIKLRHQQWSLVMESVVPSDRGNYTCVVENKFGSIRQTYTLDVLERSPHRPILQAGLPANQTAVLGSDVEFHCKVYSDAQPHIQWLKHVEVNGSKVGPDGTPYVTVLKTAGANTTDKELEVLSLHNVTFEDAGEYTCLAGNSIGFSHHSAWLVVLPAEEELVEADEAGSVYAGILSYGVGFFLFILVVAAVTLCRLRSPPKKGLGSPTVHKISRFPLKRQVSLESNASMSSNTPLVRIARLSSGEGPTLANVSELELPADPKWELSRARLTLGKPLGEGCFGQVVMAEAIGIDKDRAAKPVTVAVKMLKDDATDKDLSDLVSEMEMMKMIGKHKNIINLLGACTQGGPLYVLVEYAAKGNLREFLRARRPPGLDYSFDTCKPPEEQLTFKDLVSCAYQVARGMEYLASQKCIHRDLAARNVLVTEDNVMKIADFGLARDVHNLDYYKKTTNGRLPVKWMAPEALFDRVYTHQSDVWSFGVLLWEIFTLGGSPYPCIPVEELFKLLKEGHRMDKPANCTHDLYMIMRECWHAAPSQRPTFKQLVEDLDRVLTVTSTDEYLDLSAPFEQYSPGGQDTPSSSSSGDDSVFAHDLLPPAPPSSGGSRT", "percent of DMSO control binding": 78}, {"target": "MET(Y1235D) (UniProt P08581)", "percent of DMSO control binding": 100}, {"target": "LRRK2(G2019S) (UniProt Q5S007)", "percent of DMSO control binding": 76}, {"target": "TAK1 (UniProt O43318)", "percent of DMSO control binding": 81}, {"target": "MLK1 (UniProt P80192)", "percent of DMSO control binding": 96}, {"target": "MAP3K4 (UniProt Q9Y6R4)", "percent of DMSO control binding": 77}, {"target": "MUSK (UniProt O15146)", "percent of DMSO control binding": 96}, {"target": "VRK2 (UniProt Q86Y07)", "percent of DMSO control binding": 63}]}]}
